Tests used:
Settings in all cases: concentration: 1 μM, replicates: in singlicate; n = 1
MEK5 = tested on: T1, MEK5
T1 construct: gene MAP2K5

MEK6 = tested on: T2, MEK6
T2 construct: gene MAP2K6

MELK = tested on: MELK
MERTK = tested on: MERTK
MET = tested on: MET
MINK = tested on: T3, MINK
T3 construct: gene MINK1

MKK7 = tested on: MKK7
MKNK1 = tested on: MKNK1
MKNK2 = tested on: MKNK2
MLCK = tested on: T4, MLCK
T4 construct: gene MYLK3
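Also: KINOMEscan kinase panel screen.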

| SMILES | %Inh (MEK5) [%] | %Inh (MEK6) [%] | %Inh (MELK) [%] | %Inh (MERTK) [%] | %Inh (MET) [%] | %Inh (MINK) [%] | %Inh (MKK7) [%] | %Inh (MKNK1) [%] | %Inh (MKNK2) [%] | %Inh (MLCK) [%] |
| --- | --- | --- | --- | --- | --- | --- | --- | --- | --- | --- |
| CC(=O)Nc1nc2cnc(Nc3cc(NC(=O)c4cccc(C5(C#N)CC5)c4Cl)ccc3C)nc2s1 | 12 | 25 | 0 | 17 | 8 | 0 | 10 | 16 | 0 | 0 |
| COc1cccc(C(=O)Nc2cccc(Oc3ccc4nc(NC(=O)C5CC5)cn4n3)c2)c1 | 98.2 | 0 | 35 | 57 | 20 | 63 | 0 | 4 | 0 | 0 |
| CN(c1ccc(NC(=O)Nc2cc(C(F)(F)F)ccc2F)cc1)c1ccnc(Nc2ccc(S(N)(=O)=O)cc2)n1 [GW809893] | 98.8 | 100 | 12 | 98.2 | 88 | 76 | 2 | 50 | 98.9 | 28 |
| NCCCC(NC(=O)c1cc(Br)c(-c2ccnc3[nH]ccc23)s1)c1ccccc1.O=C(O)C(F)(F)F.O=C(O)C(F)(F)F (stereo not shown) [GSK1287544] | 7 | 0 | 54 | 55 | 6 | 27 | 16 | 0 | 83 | 47 |
| Cl.Cl.NCC(C(=O)Nc1cc(Br)c(-c2ccnc3[nH]ccc23)s1)c1ccccc1 (stereo not shown) [GSK1269851] | 20 | 0 | 45 | 19 | 0 | 8 | 0 | 13 | 99.1 | 98.7 |
| Cl.c1ccc(-c2ccc3c(Nc4ccc5[nH]ncc5c4)ccnc3c2)nc1 [GW440137] | 89 | 0 | 15 | 0 | 0 | 43 | 0 | 5 | 18 | 15 |
| CN1CCN(CCCNc2nccc(-c3c(-c4ccc(F)cc4)nn4cc(C(F)(F)F)ccc34)n2)CC1 [GW621581] | 25 | 0 | 0 | 26 | 0 | 17 | 0 | 0 | 1 | 4 |
| C[C@@H]1CC[C@@H](C(=O)Nc2ccccc2)CN1c1cc(-c2ccc3c(N)n[nH]c3c2)nc(N)n1 [GSK2286062] | 4 | 8 | 31 | 39 | 0 | 9 | 0 | 0 | 12 | 16 |
| COc1cc(Nc2nccc(N3CCC(NC(=O)Nc4cccc(C(C)=O)c4)C3)n2)cc(OC)c1OC (stereo not shown) [GSK1379753] | 99.6 | 0 | 0 | 23 | 12 | 0 | 0 | 9 | 62 | 0 |
| CC(C)(C)c1ccc2nccc(Nc3cccc(O)c3)c2c1 [GW856795] | 52 | 0 | 1 | 0 | 0 | 0 | 31 | 47 | 23 | 0 |
| Fc1ccc(-c2ncn(C3CCNCC3)c2-c2ccnc(Oc3ccc(-c4ccccc4)cc3)n2)cc1 [SB-245391] | 17 | 29 | 27 | 0 | 50 | 30 | 11 | 0 | 10 | 0 |
| Cl.c1ccc(-c2ccc3c(Nc4ccc5[nH]ccc5c4)ccnc3c2)nc1 [GW440138] | 83 | 0 | 0 | 34 | 0 | 75 | 0 | 2 | 0 | 0 |
| Clc1ccc(-c2nn3ncccc3c2-c2ccnc(Nc3ccc4c(c3)OCCO4)n2)cc1 [GW829116] | 33 | 20 | 0 | 0 | 0 | 23 | 0 | 0 | 0 | 0 |
| COc1ccc(-c2coc3ccc(-c4nnc(SCc5ccc(OC)c(C(F)(F)F)c5)o4)cc23)cc1 | 4 | 0 | 20 | 11 | 13 | 26 | 14 | 0 | 1 | 0 |
| c1ccc(Oc2ccc(Nc3ccnc4cc(-c5ccc(CNCCN6CCOCC6)o5)ccc34)cc2)nc1 [GW567145] | 100 | 0 | 0 | 9 | 0 | 37 | 0 | 0 | 19 | 10 |
| COc1ccc(Nc2nccc(N3CCC(NC(=O)Nc4cccc(OC)c4)C3)n2)cc1 (stereo not shown) [GSK1379742] | 46 | 0 | 7 | 19 | 0 | 0 | 0 | 3 | 0 | 0 |

— article PMC5540273 (PLoS ONE, 2017)
